The source of these data is PubChem BioAssay (NCATS).

Several values for one entry are separate records, joined by “and”; a condition that tells them apart may be missing. Equal values may be shown once. Inconclusive results are not listed. Values without a mark were called inactive. Activity calls are given as the source filed them. Unless noted, calls follow the shape of the dose curve; as a rule, active = well fitted curve in the direction sought with a large enough effect; inconclusive = small, poorly fitted or top-dose-only effect, or another doubt; inactive = no such curve, though single readings can be large; an effect the other way counts as inactive or inconclusive.

For test [1], the target named is Cellular tumor antigen p53 (Homo sapiens) (UniProt P04637). Briefly: Primary qHTS for small molecule compounds that upregulate eGFP-tagged delta133p53alpha (in N-terminal) cells. (AID 2060322). Also: nearly all actives have a fitted effect of over 75% in size. Also: potency is read from the fitted curve at half-maximal effect.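 As to activation: cells pre-induced with doxycycline then dosed without doxycycline; series mostly up to about 56 µM; 0% = DMSO vehicle and 100% = reference activator.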 The note with it: NCI-H358 eGFP-delta133p53alpha fluorescence, 24 h; activation: hits give high values. The gist of the method:
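NCI-H358 cells pre-induced 24 h with 10 ng/ml doxycycline for eGFP-delta133p53alpha, plated dox-free and exposed 24 h at 37C to titrated compounds. Fixed, Hoechst-stained; gated GFP peak intensity by laser scanning cytometry, normalized to DMSO (0%) and 57.5 uM 5-azacytidine (100%).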

Test [2] has the same target. Briefly: Primary qHTS for small molecule compounds that upregulate eGFP-tagged delta133p53alpha (in C-terminal) cells. (AID 2060324). Also: potency is read from the fitted curve at half-maximal effect. The gist of the method: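 Doxycycline (100 ng/ml, 24 h) first induced the eGFP fusion in NCI-H358 C-terminal-tag cells. Washed-out cells then received titrated compounds for 24 h at 37 °C before paraformaldehyde fixation, Hoechst staining and cytometric GFP quantification.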

In test [3] the target is Aldehyde dehydrogenase, mitochondrial (Homo sapiens) (UniProt P05091). Put plainly: qHTS for Inhibitors of the Aldehyde Dehydrogenase Family (ALDH2) Validation screens (AID 2061302; active = well fitted inhibition curve with a large enough effect; title and protocol of this record describe different tests;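 also: plate controls were DMSO vehicle for no effect and maximal DPI positive control response for full effect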).
The target in test [4] is Retinaldehyde dehydrogenase 3 (Homo sapiens) (UniProt P47895). Briefly: qHTS for Inhibitors of the Aldehyde Dehydrogenase Family (ALDH1A3) Validation screen (AID 2061312). Also: % is scaled to controls: 0 for no effect and ±100 for the full control effect; nearly all actives have a fitted effect of over 45% in size. In general terms: qHTS replaces the single test concentration by a dilution series.
Test [5] is described as follows: BET inhibitor-based combinations targeting novel dependencies in MECOM-rearranged (r) AML: SET-2 cell line (AID 2202231). Also: nearly all actives have a fitted effect of over 35% in size. Also: potency is read from the fitted curve at half-maximal effect.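 As to viability: plate controls were DMSO treated cells for no effect and wells without cells for full effect.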 The note with it: SET-2 AML cells viability, CellTiter-Glo luminescence, 48 h; viability: hits give low values, concentration not given here. The gist of the method: (§1)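 A 48 hr incubation preceded viability reading by CellTiter-Glo, with 15 min room-temperature development. Dose series had 11 points; normalization used DMSO and empty wells; AUC was computed and mean-centered per line as Z-AUC.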
(ATP-based viability assays read luminescence as a measure of living cells.)

The nature of test [6]: BET inhibitor-based combinations targeting novel dependencies in MECOM-rearranged (r) AML: OCI-AML3 cell line (AID 2202232). Also: nearly all actives have a fitted effect of over 35% in size. Also: potency is read from the fitted curve at half-maximal effect. The note with it: Potency: OCI-AML3 viability. The gist of the method: as §1
Test [7] is described as follows: BET inhibitor-based combinations targeting novel dependencies in MECOM-rearranged (r) AML: HNT-34 cell line (AID 2202234). Also: nearly all actives have a fitted effect of over 35% in size. Also: potency is read from the fitted curve at half-maximal effect. The gist of the method:
(§2)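 Each compound is tested in an 11-point concentration series against 500 seeded cells/well for 48 hr. The luminescent viability signal is normalized to DMSO and blank wells, then reduced to AUC and a cell-line-centred Z-AUC.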

Test [8] is described as follows: BET inhibitor-based combinations targeting novel dependencies in MECOM-rearranged (r) AML: UCSD-AML1 cell line (AID 2202235). Also: nearly all actives have a fitted effect of over 40% in size. Also: potency is read from the fitted curve at half-maximal effect. The gist of the method: as §2
Test [9] is described as follows: BET inhibitor-based combinations targeting novel dependencies in MECOM-rearranged (r) AML: AML-191 cell line (AID 2202236; also: nearly all actives have a fitted effect of over 35% in size; also: potency is read from the fitted curve at half-maximal effect). The gist of the method:
as §1

The nature of test [10]: BET inhibitor-based combinations targeting novel dependencies in MECOM-rearranged (r) AML: AML-194 cell line (AID 2202237; also: nearly all actives have a fitted effect of over 40% in size; also: potency is read from the fitted curve at half-maximal effect). The gist of the method:
as §1

Test [11] in a line: BET inhibitor-based combinations targeting novel dependencies in MECOM-rearranged (r) AML: MV-4-11 cell line (AID 2202233). Also: nearly all actives have a fitted effect of over 45% in size. Also: potency is read from the fitted curve at half-maximal effect. The gist of the method:
as §2

Chain of Cellular tumor antigen p53 (Homo sapiens) (P04637 whole entry, looked up): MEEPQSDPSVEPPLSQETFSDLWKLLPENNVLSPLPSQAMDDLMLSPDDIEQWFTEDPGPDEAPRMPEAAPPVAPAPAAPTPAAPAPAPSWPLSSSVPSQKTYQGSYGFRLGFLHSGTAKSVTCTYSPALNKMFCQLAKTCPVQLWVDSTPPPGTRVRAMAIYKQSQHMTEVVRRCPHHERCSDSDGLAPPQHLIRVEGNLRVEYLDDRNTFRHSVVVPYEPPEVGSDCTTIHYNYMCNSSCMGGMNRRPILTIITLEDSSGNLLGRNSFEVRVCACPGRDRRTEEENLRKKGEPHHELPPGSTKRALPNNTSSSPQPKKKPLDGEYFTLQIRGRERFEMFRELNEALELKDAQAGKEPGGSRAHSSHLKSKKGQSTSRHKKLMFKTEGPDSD

As for `CC(/C=C/c1cccc(Oc2ccc(F)cc2)c1)N(O)C(N)=O` (stereo not given), in test [1], the activation was -36%. The Potency entry in [2], in test [3] and in test [4] was “inactive” in each case.
Turning to `CCCC(=O)NCCc1c2n(c3ccc(OC)cc13)CCCc1ccccc1-2`, the activation in [1] was -45.5%. For the same compound, the Potency entry in test [2], in test [3] and in [4] was “inactive” throughout.
On to `CSc1ccccc1N1CCN(CCCCCC(=O)NC2CCCc3ccccc32)CC1` (stereo not given), for which the activation in test [1] is -61.7%. For the same compound, the Potency entry in test [2], in test [3] and in test [4] was “inactive” throughout.
In the case of `COc1cccc(C(=O)NCCN2CCN(c3ccc(Cl)cc3)CC2)c1`, the activation in [1] was -34.4%. Further, the Potency entry in [2], in test [3] and in [4] was “inactive” in each case.
Turning to `COCCOc1cc2nc[nH]c(=O)c2cc1OCCOC`, in test [1], the activation was -30.8%. Also, the Potency result in test [2], in test [3] and in test [4] was “inactive” throughout.
Consider `NCCCS(=O)(=O)O`, for which the activation in test [1] is 14.5%. Further, the Potency entry in [2], in [3] and in test [4] was “inactive” each time.
`c1cnc2c(c1)ccc1cccnc12`: the activation in test [1] is -78.4%. For the same compound, the Potency result in [2], in test [3] and in test [4] was “inactive” in each case.
`NC(=O)CNCCC(c1ccccc1)c1ccccc1`: in test [1], the activation is -18.2%. Moreover, the Potency result in [2], in test [3] and in [4] was “inactive” in each case.
For the compound `CCCCCCCC/C=C\CCCCCCCC(=O)NCCO`, in test [1], the activation was -9.12%. Also, the Potency result in [2], in [3] and in [4] was “inactive” throughout.
Consider `NCCCCN`, for which the activation in test [1] was 16%. Also, the Potency entry in [2], in [3] and in test [4] was “inactive” in each case.
For `CCCCC1C(=O)N(c2ccccc2)N(c2ccccc2)C1=O`, in test [1], the activation is 10% and 16.7%. Further, the Potency entry in test [2], in test [3] and in test [4] was “inactive” throughout.
Turning to `Nc1ccc(S(=O)(=O)Nc2ccnn2-c2ccccc2)cc1`, in test [1], the activation is 12.6% and 48.1% and -20.4%. In addition, the Potency entry in test [2], in test [3] and in test [4] was “inactive” in each case.
On to `CNCCCN1c2ccccc2CCc2ccccc21`, for which, in test [1], the activation is 14.2% and -26.6%. The Potency result in [2], in test [3] and in [4] was “inactive” in each case.
On to `CC(=O)/C(C)=N/O`, for which the activation in test [1] is -2.27%. The Potency entry in test [2], in [3] and in test [4] was “inactive” each time.
As for `COC(=O)Nc1nc2ccc(C(=O)c3cccs3)cc2[nH]1`, in test [1], the activation is -4.18%. Moreover, the Potency entry in test [2], in test [3] and in test [4] was “inactive” each time. For the same compound, the Potency was 209 nM (active) in test [5]; 93.4 nM (active) in test [6]; 83.3 nM (active) in test [7]; 83.3 nM (active) in test [8]; 66.1 nM (active) in [9]; 332 nM (active) in test [10].
`C[C@@H](c1ncncc1F)[C@](O)(Cn1cncn1)c1ccc(F)cc1F`: in [1], the activation is -3.85% and -2.78%. Also, the Potency entry in test [2], in test [3], in test [4], in test [6], in test [11] and in test [8] was “inactive” each time. In addition, the Potency result in test [9] and in [10] was “inactive” each time. Also, the viability in test [5] was 105%.
On to `Nc1nnc(-c2cccc(Cl)c2Cl)c(N)n1`, for which, in [1], the activation is 5.86% and 2.46% and -39.9%. Besides, the Potency result in test [2], in [3], in test [4], in test [6], in [11] and in [7] was “inactive” each time. Also, the Potency entry in test [8], in test [9] and in test [10] was “inactive” throughout. Also, the viability in test [5] was 116%.
On to `NC(=O)c1cnccn1`, for which the activation in test [1] was -1.69% and -18.4% and -16.9%. Further, the Potency entry in test [2], in test [3], in test [4], in [6], in [11] and in test [7] was “inactive” throughout. The Potency result in test [8], in [9] and in [10] was “inactive” in each case. In test [5], the viability was 105%.
Regarding `CCN(CC)CCNC(=O)c1c(C)[nH]c(/C=C2\C(=O)Nc3ccc(F)cc32)c1C`, the Potency in test [1] is 4.9 µM (active) and 26.9 µM (active); in [2], 6750 nM (active); in test [5], 16600 nM (active); in test [6] it was 5900 nM (active); in test [11], 46.8 nM (active); in [7], 1860 nM (active). Further, the Potency in test [8] was 3720 nM (active); in test [9], 3720 nM (active); in test [10] it was 4680 nM (active). The Potency entry in [3] and in test [4] was “inactive” throughout.
As for `CC(C)NCC(O)c1ccc(NS(C)(=O)=O)cc1` (stereo not given), in test [1], the activation is -72.6%. The Potency entry in [2], in test [3], in test [4], in test [6], in test [11] and in [7] was “inactive” throughout. Besides, the Potency result in [8] and in test [10] was “inactive” each time. Besides, the viability in test [5] was 116%.
`NCCCCCC(=O)O`: the activation in test [1] was 2.82% and -3.41%. Moreover, the Potency entry in [2], in test [3], in test [4], in test [11], in test [7] and in test [8] was “inactive” each time. Also, the Potency entry in test [9] and in test [10] was “inactive” each time. The viability in test [5] is 112%. Moreover, the Potency in test [6] is 3.7 nM (active).
In the case of `CC(C(=O)O)c1cccc(C(=O)c2ccccc2)c1` (stereo not given), the activation in test [1] was 8.47% and 8.5% and -11%. Also, the Potency entry in [2], in [3], in test [4], in test [6], in test [11] and in test [7] was “inactive” throughout. Further, the Potency entry in test [9] and in test [10] was “inactive” each time. Further, the viability in test [5] was 117%.
`CCCCS(=N)(=O)CCC(N)C(=O)O` (stereo not given): in [1], the activation was -49.8%. Also, the Potency result in test [2], in test [3], in test [4], in [8], in [9] and in [10] was “inactive” in each case. The viability in test [5] was 120%. In addition, the Potency in test [6] was 9590 nM (active); in test [11], 21500 nM (active).
As for `CCOC(=O)C1=C(O)C(=O)N(Cc2ccccc2)C1`, the activation in test [1] was -27.1%. The Potency entry in test [2], in test [3], in test [4], in test [6], in test [7] and in test [8] was “inactive” throughout. The Potency entry in [9] and in test [10] was “inactive” each time. Moreover, the viability in test [5] is 93.1%.

For orientation: viability means a read-out of living cells in per cent, often relative to untreated cells.
